Several values for one entry are separate records, joined by “and”; a condition that tells them apart may be missing. Identical values can stand only once. About 310 (0.1%) of roughly 300,000 compounds were called active. Cut-off read from the data, not from the text of the source: active = fluorescence inhibition mostly above about 23% (no sharp cut-off); inactive = mostly below about 17%. This excerpt belongs to a sample that is enriched for actives.

The assay is described as follows: hypoxia reporter signal reduction in M. tuberculosis – fluorescence, absorbance growth readout, primary screen (AID 1159583). The note with it: M. tuberculosis hypoxia-regulated fluorescent reporter, stronger effect = higher value, concentration not given here; growth inhibition: measured here: M. tuberculosis growth (absorbance).
For the compound `O=C(NN=Cc1c[nH]c2ccccc12)c1[nH]c2ccc(Br)cc2c1-c1ccccc1`, the fluorescence inhibition was 4.24% (inactive) and the growth inhibition worked out at -6.01%.
The like results for `COc1ccccc1C=NNC(=O)c1ccc2c(c1)OCO2` were, in that order, 14.7% (inactive) and 5.14%.
With `C[C@@]12C(=O)N(Cc3ccco3)CC(=O)N1C1c3cc(Cl)ccc3OCC1C2c1ccccc1` (stereo partly specified), the fluorescence inhibition was -6.06% (inactive) and the growth inhibition turned out to be 1.32%.
`COc1cc(C=NNC(=O)Cc2c[nH]c3ccccc23)cc(OC)c1OC`: the fluorescence inhibition was 1.09% (inactive) and the growth inhibition is 3.89%.
On to `Cc1nn(-c2ccccc2)c(Cl)c1C=NNC(=O)c1cccc(S(=O)(=O)N2CCCC2)c1`, for which the fluorescence inhibition is 10.2% (inactive) and the growth inhibition is 5.33%.
On the same counts, the results for `CC(=O)Nc1ccc(S(=O)(=O)NN=Cc2ccc(C)o2)cc1` are 7% (inactive) and -2.42%.
With `CC(C)C(=NNC(=O)Nc1ccccc1)c1ccccc1`, the fluorescence inhibition is 3.82% (inactive) and the growth inhibition came out at 6.86%.
The like results for `O=C1C2CC3C=CC2(O3)C2OCCCN12` (stereo unspecified) were, in that order, 8.99% (inactive) and 11.9%.
On the same counts, the results for `Cc1cc(C)nc(N=C(N)C2=C(O)CC(C)(C)CC2=O)n1` are 8.68% (inactive) and 10.4%.
The like results for `COc1cccc(C=NNC(=O)CSCC(=O)Nc2ccccc2)c1O` were, in that order, 0.94% (inactive) and 11.7%.
Consider `CCN(CC)CCOc1ccc2c(c1)C(=NNC(=O)c1ccccn1)c1cc(OCCN(CC)CC)ccc1-2`, for which the fluorescence inhibition was 46.2% (active) and the growth inhibition was found to be 20.2%.
On the same counts, the results for `Cc1c(C=NNC(=O)c2ccc(F)cc2)cnn1C` are 2.95% (inactive) and 1.5%.
Turning to `Cc1ccc(C=NNC(=O)CSc2nc3ccccc3n2C)s1`, the fluorescence inhibition is 13.6% (inactive) and the growth inhibition is 0.932%.
The like results for `CCCCCC=CC1=CC(=O)CC(c2ccc(Cl)cc2)C1` (stereo unspecified) were, in that order, -0.281% (inactive) and 11.6%.
The like results for `COc1cccc(C2Oc3ccc(Br)cc3C(=O)C2OC(=O)NC2CCCC2)c1` (stereo unspecified) were, in that order, 2.63% (inactive) and 0.422%.
Take `O=C(NN=Cc1cccc2nccnc12)c1ccncc1`: the fluorescence inhibition was found to be 93.3%.
Turning to `O=C(Cc1n[nH]c(=O)[nH]c1=O)NN=CCCc1ccccc1`, the fluorescence inhibition was 11.1% (inactive) and the growth inhibition amounted to 4.96%.
On the same counts, the results for `Cc1ccc(S(=O)(=O)NN=Cc2ccc(OC3CSC3)cc2)cc1` are -5.05% (inactive) and 2.12%.
The like results for `CCOc1ccc(-c2nnc3ccc(SC)nn23)cc1` were, in that order, 4.55% (inactive) and 1.4%.
On to `Cc1cc(C=NNC(N)=S)c(C)n1-c1ccc(Cl)cc1`, for which the fluorescence inhibition worked out at 79.4%.
On to `CC(C)c1ccc(C=NNC(=O)c2cc(-c3cccc([N+](=O)[O-])c3)n[nH]2)cc1`, for which the fluorescence inhibition is 16.3% (inactive) and the growth inhibition is 1.5%.
The like results for `O=C(O)c1cc(C(=O)O)cc(-c2ccc(C=c3sc4nc5ccccc5n4c3=O)o2)c1` were, in that order, 9.74% (inactive) and 9.98%.
On the same counts, the results for `CCOc1ccc(-c2cc(C)[n+](CCN(CC)CC)c(-c3ccc(OCC)cc3)c2)cc1` are 53.9% (active) and 33.9%.
On the same counts, the results for `O=C1CCCC1=c1sc(=Cc2cccnc2)c(=O)n1-c1ccccc1` are 9.8% (inactive) and 5.53%.
With `CCOC(=O)NN=CC=Cc1ccco1`, the fluorescence inhibition is 5.07% (inactive) and the growth inhibition was 6.05%.
The like results for `CC(=NNC(=O)c1cc(-c2ccc(Cl)s2)[nH]n1)c1ccco1` were, in that order, 0.382% (inactive) and 4.98%.
On the same counts, the results for `Cc1ccccc1CN1C(=O)C(C)SC1=NN=Cc1ccco1` (stereo unspecified) are 7.25% (inactive) and 1.63%.
The like results for `Cc1ccc(C=NN(C)S(=O)(=O)c2ccc(C)cc2)cc1` were, in that order, -1.94% (inactive) and -2.51%.
As for `COc1cccc(CNC(=O)CN2C(=O)NC(Cc3ccccc3)(c3ccccc3)C2=O)c1` (stereo unspecified), the fluorescence inhibition was 26.4% (active) and the growth inhibition came out at 52.7%.
On to `Oc1ccccc1C=NNc1cccc2cccnc12`, for which the fluorescence inhibition was 2.03% (inactive) and the growth inhibition amounted to 5%.
As for `CCC(=NNC(C)=O)c1ccc(OC(F)F)cc1`, the fluorescence inhibition is 18.5% (inactive) and the growth inhibition is -1.52%.
The like results for `COc1ccc(OC)c(C=NNC(=O)c2[nH]ncc2Br)c1` were, in that order, 17.8% (inactive) and 3.99%.
As to `COc1ccccc1C=NNC(=O)CCn1cnc2ccccc21`, the fluorescence inhibition is 4.69% (inactive) and the growth inhibition was determined as -0.174%.
The like results for `CC(=O)C=C(C)NC(Cc1c[nH]c2ccccc12)C(=O)O` (stereo unspecified) were, in that order, -7.06% (inactive) and -3.51%.
The like results for `O=C(CCCC(=O)NN=Cc1ccccc1C(=O)O)NN=Cc1ccccc1C(=O)O` were, in that order, 3.15% (inactive) and 3.53%.
The like results for `Cc1ccccc1CN1C(Cc2ccccc2)COCCS1(=O)=O` (stereo unspecified) were, in that order, 6.62% (inactive) and 4.01%.
As to `Oc1cccc(C=NNc2ncnc3c2ncn3Cc2ccccc2)c1`, the fluorescence inhibition was 12.7% (inactive) and the growth inhibition is 4.03%.
As to `C/C(C=NNC(=O)c1ccncc1)=C\c1ccccc1`, the fluorescence inhibition is 16.5% (inactive) and the growth inhibition worked out at 7.43%.
The like results for `C=CCNC(=S)NN=Cc1ccc(-c2cc(Cl)ccc2Cl)o1` were, in that order, 6.01% (inactive) and 7.37%.
The like results for `COc1ccc(NC(=O)COC(=O)CON=C(C)c2ccc3c(c2)OCO3)cc1S(N)(=O)=O` were, in that order, -7.57% (inactive) and -2.6%.
The like results for `COC(=O)C1=C(c2ccc(OC(F)(F)F)cc2)CC2CCC1N2C(=O)NCCOc1ccc(OC)cc1` (stereo unspecified) were, in that order, 0.962% (inactive) and 6.26%.
With `CCc1ccc(C=NNC(=O)c2ccccn2)cc1`, the fluorescence inhibition was 9.62% (inactive) and the growth inhibition came out at 15.4%.
With `CCCCN=C1NC(=Cc2ccco2)C(=O)N1c1ccccc1`, the fluorescence inhibition was 8.24% (inactive) and the growth inhibition came out at 10.9%.
The like results for `Cc1ccc(S(=O)(=O)N(C)CC(=O)NN=Cc2ccc(C)o2)cc1` were, in that order, -4.3% (inactive) and 1.08%.
Turning to `CCOc1ccc2c(c1)C(c1ccc(C)cc1)=NNC(c1ccc(C)cc1)=N2`, the fluorescence inhibition is 21.9% (inactive) and the growth inhibition was found to be 10.8%.
The like results for `O=C1CC2c3c(cccc3CN1Cc1ccc(F)cc1)CC(O)C2O` (stereo unspecified) were, in that order, 13.8% (inactive) and 7.24%.
Take `CCOC(=O)C1C2COc3cc(OC)ccc3C2N2C(=O)N(c3ccc(Cl)cc3)C(=O)[C@]12C` (stereo partly specified): the fluorescence inhibition is -4.96% (inactive) and 1.79% (inactive); the growth inhibition was 2.67% and 0.308%.
Regarding `CCOC(=O)C1=C(N)n2c(sc(=Cc3ccncc3)c2=O)=C(C(=O)OCC)C1c1ccncc1` (stereo unspecified), the fluorescence inhibition is -2.3% (inactive) and the growth inhibition worked out at -3.45%.
The like results for `CC(=NNC(=O)c1cc2ccccc2cc1O)c1ccc2c(c1)OCO2` were, in that order, -11.6% (inactive) and 0.0347%.
On the same counts, the results for `Cc1ccc(C2C3C(=O)N(C)C(=O)C3[C@]3(C)C(=O)N(CC4CC4)CC(=O)N23)o1` (stereo partly specified) are 3.26% (inactive) and -2.47%.
The like results for `CC(Cc1ccccc1)=NNC(=O)CNC(=O)c1cccc(Br)c1` were, in that order, -10% (inactive) and -2.78%.
Regarding `CCOc1cc(C=NNC(=O)CSc2nnc(C)s2)ccc1OCc1ccccc1Cl`, the fluorescence inhibition is -1.48% (inactive) and the growth inhibition turned out to be -4.08%.
On the same counts, the results for `CC1(C)CC(=O)CC(=NNC(=O)C2CC2c2ccccc2)C1` (stereo unspecified) are -1.34% (inactive) and 15.1%.
The like results for `CC(C)CCn1c(=O)c(C(=O)NN=Cc2cccc(F)c2)c(O)c2ccccc21` were, in that order, 5.09% (inactive) and 2.73%.
The like results for `COCCCNC(=S)NN=Cc1ccc(N(C)C)cc1` were, in that order, 11.6% (inactive) and 2.41%.
As for `COc1ccc(Cl)cc1C(=O)NN=Cc1ccc(N2CCOCC2)cc1`, the fluorescence inhibition was -1.94% (inactive) and the growth inhibition came out at 6.35%.
The like results for `CC(Oc1ccccc1[N+](=O)[O-])C(=O)NN=Cc1ccoc1` (stereo unspecified) were, in that order, -0.473% (inactive) and 0.98%.
On the same counts, the results for `O=C(NN=Cc1cccc([N+](=O)[O-])c1)c1ccc(CN2CCOCC2)cc1` are 4.86% (inactive) and 16.6%.
On the same counts, the results for `CCc1ccc(/C=C2\SC(N3CCOCC3)=NC2=O)cc1` are -2.06% (inactive) and 6.4%.
Turning to `CN1CCSC1=CC=C1C(=O)N(C)C(=S)N1C`, the fluorescence inhibition is 41.3% (active) and the growth inhibition is 10.5%.
As for `COc1ccc(C=NNC(=O)c2ccccc2OC)cc1COc1ccccc1[N+](=O)[O-]`, the fluorescence inhibition is 1.62% (inactive) and the growth inhibition amounted to -1.45%.
As to `O=C(CN1CCN(Cc2ccc(Cl)cc2)CC1)NN=Cc1cccs1`, the fluorescence inhibition is 6.55% (inactive) and the growth inhibition was -3.12%.
The like results for `CSc1nsc(NN=Cc2ccccc2)c1C#N` were, in that order, 1.35% (inactive) and 9.85%.
For `CCc1ccc(S(=O)(=O)NN=Cc2ccc3c(c2)OCO3)cc1`, the fluorescence inhibition is 1.76% (inactive) and the growth inhibition came out at -2.08%.
The like results for `CCOC(=O)C1=C(C)CC(=NNC(=O)c2ccccc2O)CC1` were, in that order, 19.7% (inactive) and 25.6%.
On the same counts, the results for `COc1cccc(C(=O)NN=C(c2ccccc2)c2ccccn2)c1` are 5% (inactive) and 11%.
On the same counts, the results for `CC#CCN1c2ccccc2[C@]23CC(C(=O)OC)N(C(C)=O)C2=NC(C(=O)OC)=C(C(=O)OC)C13` (stereo partly specified) are 21.5% (inactive) and 5.39%.
With `Cc1cc(C)cc(NC(=O)NC2CCCCCCC2)c1`, the fluorescence inhibition worked out at 95.8%.
In the case of `O=C(NN=Cc1ccc2nccnc2c1)c1ccc(Br)cc1`, the fluorescence inhibition was -2.27% (inactive) and the growth inhibition turned out to be -1.22%.
Regarding `Cc1cc(C(=O)NN=Cc2ccc(-c3ccc([N+](=O)[O-])cc3C)o2)n[nH]1`, the fluorescence inhibition is 5.18% (inactive) and the growth inhibition is 1.96%.
Turning to `NC(Cc1cccc2ccccc12)=NOC(=O)Cc1cccs1`, the fluorescence inhibition was 2.6% (inactive) and the growth inhibition was 4.27%.
In the case of `CCCCN1C(N)=NCC1CCCCN` (stereo unspecified), the fluorescence inhibition is 3.89% (inactive) and the growth inhibition came to 4.01%.
The like results for `C=CCNC(=S)N=c1sccn1C` were, in that order, 6.54% (inactive) and -7.89%.
The like results for `CN1C(=O)/C(=C/C=C2\SCCN2C)OC1=S` were, in that order, -23.3% (inactive) and 5.47%.
The like results for `CCCN(CCC)Cc1c(C(=O)NN=Cc2c[nH]c3ccccc23)nnn1-c1nonc1N` were, in that order, -3.6% (inactive) and 2.65%.
As to `Cc1ccc(C=NNC(=O)CCCOc2ccc(Cl)cc2Cl)cc1[N+](=O)[O-]`, the fluorescence inhibition is 1.7% (inactive) and the growth inhibition was determined as 5.81%.
On to `CC(=NNC(=O)c1cc(-c2cccc([N+](=O)[O-])c2)n[nH]1)c1ccc(F)cc1`, for which the fluorescence inhibition was 14.8% (inactive) and the growth inhibition was -5.45%.
As to `CCOC(=O)C(=Cc1ccc(C)cc1)NC(=O)c1ccccc1`, the fluorescence inhibition was 1.97% (inactive) and the growth inhibition is 2.94%.
On the same counts, the results for `COc1cccc(CNC(=O)COC(=O)CN2C(=O)NC3(CCCCC3C)C2=O)c1` (stereo unspecified) are -6.03% (inactive) and 2.37%.
On the same counts, the results for `Cc1ccc(NCC(=O)NN=Cc2ccc([N+](=O)[O-])o2)cc1` are -3.3% (inactive) and 3.65%.
As for `CC(=NNC(=O)c1csc(C)c1C)c1ccco1`, the fluorescence inhibition was 12.3% (inactive) and the growth inhibition amounted to 18.1%.
For the compound `CC(=NNC(=O)c1c(C)nc2ccccn12)c1ccc(C(C)(C)C)cc1`, the fluorescence inhibition is -2.47% (inactive) and the growth inhibition came out at 18.1%.

Source of the values: PubChem BioAssay AID1159583 (ICCB-Longwood Screening Facility, Harvard Medical School, 2016).
